# Reference: PubChem BioAssay AID588473 (Sanford-Burnham Center for Chemical Genomics, 2011)
# Among all 350,000 compounds or so, about 1,600 (0.46%) were called active. The full list was thinned out, with actives kept by preference. Values without a mark were called inactive.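 How the source made its calls: active means activation of at least 50%, plus an integration ratio under a set limit after plate pattern correction; inactive means the rest.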
# Tested on: CRF-binding protein / CRF receptor 2 complex (human)
# Assay: agonists of CRF-BP/CRF-R2 complex, primary screen, cell-based, HEK293, calcium dye fluorescence, uHTS (AID 588473);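 further: plate controls were neutral control wells without compound for no effect and CRF at EC100 for full effect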
# Settings: calcium dye fluorescence (FLIPR), at 13.2 µM, stronger effect = higher value, percent of saturating CRF peptide response
row,SMILES,activation
1,COc1ccc(Br)cc1CN(C)CC(=O)Nc1cc([N+](=O)[O-])ccc1OC,0.1%
2,CCCCNC(=O)c1ccccc1NC(=O)c1ccccc1N(C)S(C)(=O)=O,-1.79%
3,Cc1cccc(NC(=O)CCN2CC(C)CC(C)C2)c1 (centres undefined),-0.13%
4,Cc1ccc(Nc2c(O)nc[nH]c2=O)cc1C,-0.7%
5,COc1ccc(CNC(=O)CN2CCC(n3nnc4cc(F)ccc43)CC2)cc1,0.03%
6,Cc1ccc(-n2[nH]c(C)c(/C=N/N3C(=O)c4cccc5cccc(c45)C3=O)c2=O)cc1,113% (active)
7,COc1ccc(S(=O)(=O)/N=C2\C=C(NS(=O)(=O)c3ccccc3)C(=O)c3ccccc32)cc1,-1.4%
8,CN(CC(=O)Nc1ccccc1F)CC(=O)Nc1ccccc1Br,-3.49%
9,COc1ccccc1C(=O)NCCC(=O)NC(C)CCc1ccccc1 (centres undefined),0.39%
10,Cc1nn(C)cc1N1C(=O)c2cccc3c(N)ccc(c23)C1=O,200% (active)
11,CNc1nc2c(C)cccn2c(=O)c1C=Nc1ccc(OC)cc1,-0.9%
12,Nc1nc(SCC(=O)NCCN2CCOCC2)nc2sc3c(c12)CCC3,2.46%
13,CC(C(=O)O)N1C(=O)c2cccc3cccc1c23 (centres undefined),-0.43%
14,CN(C)c1ccc(C=C2C(=O)OC3(CCCC3)OC2=O)cc1,23.8%
15,Cc1cccn2c(=O)c3cc(C(=O)NCCN4CCOCC4)c(=N)n(Cc4cccnc4)c3nc12,-0.12%
16,CCOC(=O)/C(C#N)=C/c1ccc(N2CCCCC2)cc1,69.9% (active)
17,COc1ccc(C(=O)NC(=S)NNC(=O)c2c(-c3ccccc3)noc2C)cc1,99.3% (active)
18,COc1cc(C(=O)NNC(=O)CN2C(=O)NC3(CCCC3)C2=O)cc(OC)c1OC,0.66%
19,O=C(NCCc1c[nH]c2ccccc12)C1CCN(Cc2ccc(Br)cc2)CC1,7.6%
20,CCCN1C2CCCC1CC(NC(=O)NC13CC4CC(CC(C4)C1)C3)C2 (centres undefined),0.55%

row,SMILES,activation
1,COc1ccccc1CNC(=O)c1cc(=O)c2ccccc2o1,-1.3%
2,COc1ccc(NC(C(=O)Nc2cccc(C(C)=O)c2)c2ccccc2)cc1 (centres undefined),-0.34%
3,CC(Nc1ccc([N+](=O)[O-])cc1[N+](=O)[O-])c1ccccc1 (centres undefined),-3.71%
4,COc1ccc(CCNC(=O)C(=O)NCC2OCCN2S(=O)(=O)c2cccs2)cc1OC (centres undefined),-0.25%
5,CCO[C@H]1OC(C(=O)N2CCN(Cc3ccccc3)CC2)=C[C@@H](c2cn(C(C)=O)c3ccccc23)[C@@H]1CCCO,-0.99%
6,CC1=C(C(=O)OC2CCCCC2)C(c2cccnc2)n2ncnc2N1 (centres undefined),-0.1%
7,CCCc1nc2c(c(=O)c3ccccc3n2C)c(=O)n1C1CCCCCC1,137% (active)
8,O=S(=O)(c1cccc(C(F)(F)F)c1)N1c2ccccc2-n2cccc2C1c1cccnc1 (centres undefined),138% (active)
9,Cn1cccc1/C=C1\SC(=S)N(NC(=O)c2ccc(Cl)cc2)C1=O,0.66%
10,COc1ccc(C)cc1NC(=O)CSc1nc(SC)ns1,-0.91%
11,Clc1ccc2c(c1)C1=C(C(c3ccncc3)O2)C(c2ccc(Br)cc2)n2ncnc2N1 (centres undefined),0.45%
12,Cc1csc(=O)n1CC(=O)OCC(=O)N(CC(C)C)c1c(N)n(Cc2ccccc2)c(=O)[nH]c1=O,-0.29%
13,O=C(N1CCOCC1)N1CCOCC1,-0.16%
14,OC(COCCC12CC3CC(CC(C3)C1)C2)CN1CCCCC1 (centres undefined),0.79%
15,CCN(Cc1nc2ccccc2c(=O)[nH]1)Cc1cc(=O)oc2cc(C)c(C)cc12,-0.08%
16,CCCCN1C(N)=NC[C@@H]1CC1CCCCC1,-0.4%
17,CCn1c(=O)c2ccccc2n(CC(=O)N2CCCc3ccccc32)c1=O,0.82%
18,Cn1c(SCC(=O)N2CCCc3ccccc32)nc2ccccc2c1=O,3.16%
19,COc1cccc(CNS(=O)(=O)c2ccc3c(c2)N(C(C)=O)CCS3)c1,1.61%
20,O=C1NC[C@@H](c2ccccc2)OC(=O)[C@H](Cc2ccc(F)cc2)CC/C=C/C[C@H]1CC(=O)N(CCO)Cc1ccccc1,54.7% (active)

row,SMILES,activation
1,O=C(Nc1ccc2ccccc2c1)/C(=C\c1ccc2c(c1)OCO2)NC(=O)c1ccco1,1.15%
2,COc1ccc(N2CCN(C(CNS(=O)(=O)c3ccc(C)cc3)c3ccccc3)CC2)cc1 (centres undefined),-2.07%
3,O=C(O)C(c1ccccc1)N1C(=O)/C(=C\c2ccc(-c3cccc(Cl)c3)o2)SC1=S (centres undefined),53.1% (active)
4,Cc1ccc(NC(=O)C(C)c2cccc(C(=O)c3ccccc3)c2)cc1 (centres undefined),-1.3%
5,Cc1cc(Nc2ccc(C)c(C)c2)n2ncnc2n1,-1.97%
6,Cc1ccc(C(=O)N/N=C/c2sc(=O)n(Cc3cccc(C(=O)O)c3)c2Cl)cc1,1.16%
7,O=C(NCCN1CCOCC1)C1CCN(S(=O)(=O)c2ccccc2)CC1,-0.1%
8,CCCCCCCCNS(=O)(=O)CCNC1CCCCC1,-0.59%
9,COCCN(C(=O)CCC(=O)Nc1nccs1)C(C(=O)NC(C)(C)C)c1ccc(Cl)cc1 (centres undefined),0.68%
10,O=C(/C=C/c1ccc(N2CCOCC2)cc1)c1ccccc1,89.1% (active)
11,O=C(Nc1cccc(S(=O)(=O)NC2=NCCC2)c1)C1CCCCC1,1.06%
12,CCCCC(=O)NNC(=S)NC(=O)C(c1ccccc1)c1ccccc1,135% (active)
13,Cc1c(NC(=O)C(=O)N/N=C/c2cccs2)c(=O)n(-c2ccccc2)n1C,4.78%
14,Cc1cc(NS(=O)(=O)c2ccc(NC(=O)C(C)Oc3cccc(C)c3C)cc2)nc(C)n1 (centres undefined),-1.14%
15,CC(=O)Nc1ccc(S(=O)(=O)N(C)c2ccc(OCC(=O)OCC(=O)N3CCCCC3)cc2)cc1,-1.11%
16,Cc1cccn2c(=O)c3cc(C#N)c(=O)n(CCCN4CCOCC4)c3nc12,2.16%
17,Cc1ccc(S(=O)(=O)Nc2nc(CN3CCOCC3)nc3sc(C)c(C)c23)cc1,3.71%
18,Cc1cccc(C(=O)N2CCN(S(=O)(=O)N3CCCCC3)CC2)c1,-0.46%
19,CCOc1ccc2nc(NCCNC(=O)C(C)(C)C)c(C)cc2c1,0.31%
